Our source for the growth values is PubChem BioAssay (NCI).

The structures appear in SMILES notation. Compounds without any hit were thinned out: in the full panel of roughly 83,000, 20% have a hit.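 Cell lines were cultured in 96-well plates, exposed to a single compound concentration, and assessed for percent growth 48 hours later.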 Values without a mark were called inactive. Calls of active or inactive are those of the source. How the source made its calls: active means growth percent below 10; inactive means the rest.

The subject of this assay is SNB-75 CNS. The assay can be described thus: NCI-60 one-dose screen, 48 h (100 = growth as untreated, 0 = no growth, -100 = all killed). The conditions noted are these: 10 µM unless noted.
Regarding `CCOC(=O)c1cnc2ccc(Br)cc2c1Nc1cccc(S(N)(=O)=O)c1`, the growth was 80.6%. For `CCCCC(CCCCCC(CCCC)C1NC(C)Cc2cc(OC)c(OC)cc21)C1NC(C)Cc2cc(OC)c(OC)cc21` (centres undefined), the growth was -99.9% (active). With `O=C(N=c1n(-c2ccccc2)nc2n1CCN2C1=NCCN1C(=O)c1ccc(Cl)cc1)c1ccc(Cl)cc1` the figure was 68.8%; with `O=C(OCc1ccc2c(Cl)cc(Cl)c(O)c2n1)N1CCN(C(=O)c2cc3cc(F)ccc3[nH]2)CC1`, 28.6%. With `CC1=C/C(=C(\c2cc(C)c(O)c(C(=O)O)c2)c2c(Cl)cccc2Cl)C=C(C(=O)O)C1=O` the figure was 90.3%. With `COc1ccc(C(=O)CCC(=O)O)cc1` the figure was 99.9%; with `CCN(CC)c1ccc(/C=C/C=C2\NC(=O)NC2=O)cc1`, 33.8%; with `COc1cc(NCc2ccccc2O)c2ncccc2c1`, 64.5%. `O=C(Oc1ccc(Cl)cc1[N+](=O)[O-])Oc1ccc(Cl)cc1[N+](=O)[O-]`: the growth was 108%.

On to `COc1ccc(-c2cc(-c3ccc(OC)c(OC)c3)nc(SCCCCCC(=O)NO)n2)cc1`, for which the growth was 46.2%.

Take `O=C(NCCCNC(=O)OCc1ccc2cccc(O)c2n1)OCc1ccc2cccc(O)c2n1`: the growth was 28.4%. In the case of `CCCCNC(=O)NS(=O)(=O)Cc1ccccc1` it was 95.3%; in that of `Nc1cccc2c1C(=O)c1cccc(NC(=O)c3ccccc3)c1C2=O`, 6% (active). In the case of `Cc1cc(NN=C(c2ccc(O)cc2)c2ccc(O)cc2)c([N+](=O)[O-])cc1[N+](=O)[O-]` it was 74.3%.
